Screening results from PubChem.
Rows were chosen to be rich in hits. Some 3.4% of all compounds tested hit in one or more screens of this group.
FBW7 activator = activators of human E3 ligase FBW7. Q969H0. AlphaScreen FBW7–phospho-cyclin E peptide binding, activator screen. normalized activity (activation), % at 26.1 µM. hit rate 0.13% among 650,000. AID 1259310; in the data active = normalized activity above about 1.9%;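 also: purified mutant Fbw7 with reduced substrate affinity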
MITF primary = human MITF inhibition, primary screen; AlphaScreen MITF homodimerization, bead proximity signal; inhibition, % at 2.6 µM; hit rate 0.91% among 650,000; AID 1259374; in the data active = inhibition above about 50%
Target sequence (O75030 whole entry, looked up): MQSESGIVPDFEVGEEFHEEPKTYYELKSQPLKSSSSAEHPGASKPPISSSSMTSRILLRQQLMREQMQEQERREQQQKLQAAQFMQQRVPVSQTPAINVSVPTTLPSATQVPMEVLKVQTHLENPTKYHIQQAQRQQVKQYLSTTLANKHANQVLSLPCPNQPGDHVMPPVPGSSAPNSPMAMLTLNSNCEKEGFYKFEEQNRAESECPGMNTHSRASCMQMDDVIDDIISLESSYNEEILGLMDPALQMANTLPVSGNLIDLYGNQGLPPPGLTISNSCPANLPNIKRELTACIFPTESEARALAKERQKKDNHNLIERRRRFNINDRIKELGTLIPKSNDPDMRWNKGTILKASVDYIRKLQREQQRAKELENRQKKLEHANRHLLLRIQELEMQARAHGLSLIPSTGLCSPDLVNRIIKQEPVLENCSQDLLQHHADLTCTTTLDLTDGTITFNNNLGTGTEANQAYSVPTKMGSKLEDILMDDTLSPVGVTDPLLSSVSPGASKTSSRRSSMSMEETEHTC
TEAD-YAP inh = TEAD-YAP interaction inhibition; HEK-TIYL cells, TEAD-Gal4/YAP UAS-luciferase luminescence; inhibition, % at 9.12 µM; hit rate 1.4% among 640,000; in the data active = inhibition above about 32%
GPR151 ag = human GPR151 activation; Q8TDV0; PathHunter beta-arrestin GPR151 cells, luminescence; activation, % at 11.2 µM; hit rate 1% among 650,000; AID 1508602; in the data active = activation above about 4.9%
MITF confirm = human MITF inhibition, confirmation. shares compounds with MITF primary. inhibition, % at 2.6 µM. AID 1259372. AlphaScreen MITF homodimerization, biotin/His-MITF beads. hit rate 16% among 4,700;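 active = inhibition above a cutoff derived from the DMSO control wells, cut at about 28% in these data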;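 also: inhibitors lower the bead chemiluminescence by keeping MITF from dimerizing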
AlphaScreen intf2 = counter-screen: compounds optically interfering with AlphaScreen; shares compounds with MITF primary; LysRS AlphaScreen counterscreen, signal interference, triplicate; inhibition, % at 2.6 µM; hit rate 7.6% among 4,700; AID 1259376;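 active = inhibition above a cutoff derived from the DMSO control wells, cut at about 30% in these data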
Numbers stand for hits.

CCOC(=O)c1cc2c(c(CSc3nc4ccccc4c(=O)n3CCc3ccccc3)c1)OCOC2 was read as FBW7 activator inactive, MITF primary 69, TEAD-YAP inh inactive, GPR151 ag inactive, MITF confirm inactive and AlphaScreen intf2 inactive.
`O=C(Cc1cccc(C(F)(F)F)c1)Nc1ccccc1` gave FBW7 activator inactive, MITF primary inactive, TEAD-YAP inh inactive and GPR151 ag inactive.
For COCCNCCOc1ccccc1C(C)C the results were FBW7 activator inactive, MITF primary 58, TEAD-YAP inh inactive, GPR151 ag inactive, MITF confirm inactive and AlphaScreen intf2 42.
`CN(CCc1ccccn1)Cc1ccc(F)c(Br)c1` gave FBW7 activator inactive, MITF primary 68, TEAD-YAP inh inactive, GPR151 ag inactive, MITF confirm inactive and AlphaScreen intf2 inactive.
For CCN(C(=O)c1ccccn1)c1nc2c(s1)CCc1oc(C)cc1-2 the results were FBW7 activator inactive, MITF primary 77.2, TEAD-YAP inh inactive, GPR151 ag inactive, MITF confirm 36.8 and AlphaScreen intf2 77.3.
For CC(C)OC(=O)C(C)Oc1ccc2c(=O)c(Oc3ccccc3Cl)coc2c1 (stereo not drawn) the results were FBW7 activator inactive, MITF primary inactive, TEAD-YAP inh inactive and GPR151 ag inactive.
`Cc1ccc(N=C2NC(=O)CC(C(=O)Nc3ccc(Cl)cc3)S2)cc1C` (stereo not drawn) gave FBW7 activator inactive, MITF primary 78, TEAD-YAP inh inactive, GPR151 ag inactive, MITF confirm inactive and AlphaScreen intf2 inactive.
Screening O=C(Nc1ccc(N2CCOCC2)cc1N1CCOCC1)c1cc2ccccc2oc1=O returned FBW7 activator inactive, MITF primary inactive, TEAD-YAP inh inactive and GPR151 ag inactive.
For Cc1nc(N2CCC(C)CC2)c2c(C)c(C(=O)N3CCN(c4ccccn4)CC3)sc2n1 the results were FBW7 activator inactive, MITF primary inactive, TEAD-YAP inh inactive and GPR151 ag inactive.
`CCOC(=O)c1c(-c2ccc(OC)cc2)csc1NC(=O)CN1CCOCC1` gave FBW7 activator inactive, MITF primary 71, TEAD-YAP inh inactive, GPR151 ag inactive, MITF confirm inactive and AlphaScreen intf2 inactive.
Screening CCOC(=O)c1cnc(SCc2cccc(F)c2)nc1N returned FBW7 activator inactive, MITF primary inactive, TEAD-YAP inh inactive and GPR151 ag inactive.
N#CCCN1CCN(S(=O)(=O)c2ccccc2Br)CC1 was read as FBW7 activator inactive, MITF primary 78, TEAD-YAP inh inactive, GPR151 ag inactive, MITF confirm inactive and AlphaScreen intf2 inactive.
`Cc1cc2c(=O)n(CC(=O)N3CC(C)CC(C)C3)cnc2s1` (stereo not drawn) gave FBW7 activator inactive, MITF primary inactive, TEAD-YAP inh inactive and GPR151 ag inactive.
COc1ccc(OCc2nc3c4cc(OC)c(OC)cc4nc(=S)n3[nH]2)cc1 was read as FBW7 activator inactive, MITF primary inactive, TEAD-YAP inh inactive and GPR151 ag inactive.
For Cc1sc2nc(CNCc3ccco3)[nH]c(=O)c2c1-c1ccccc1 the results were FBW7 activator inactive, MITF primary 58, TEAD-YAP inh inactive, GPR151 ag inactive, MITF confirm inactive and AlphaScreen intf2 inactive.
For Cc1ccsc1CN1CCN(Cc2ccc3c(c2)OCO3)CC1 the results were FBW7 activator inactive, MITF primary 56, TEAD-YAP inh inactive, GPR151 ag inactive, MITF confirm inactive and AlphaScreen intf2 inactive.
Screening CN(Cc1ccccc1)Cc1ccccn1 returned FBW7 activator inactive, MITF primary 54.1, TEAD-YAP inh inactive, GPR151 ag inactive, MITF confirm inactive and AlphaScreen intf2 inactive.
Screening O=C(N/N=C/c1cccc2cccnc12)c1ccncc1 returned FBW7 activator inactive, MITF primary 96, TEAD-YAP inh inactive, GPR151 ag inactive, MITF confirm 112 and AlphaScreen intf2 100.
`COc1ccc(/C=C2/NC(=O)N(Cc3ccccc3F)C2=O)c(OC)c1` gave FBW7 activator inactive, MITF primary inactive, TEAD-YAP inh inactive and GPR151 ag inactive.
`Cc1ccc(-c2cn3c(n2)sc2cc(C(=O)N4CCC(C(N)=O)CC4)ccc23)cc1` gave FBW7 activator inactive, MITF primary inactive, TEAD-YAP inh inactive and GPR151 ag inactive.
`CS(=O)(=O)N(CC(=O)NCc1ccccc1)c1ccccc1F` gave FBW7 activator inactive, MITF primary inactive, TEAD-YAP inh inactive and GPR151 ag inactive.
CC(=O)Nc1ccc(-n2c(SCC(=O)N(c3ccccc3)C(C)C)nc3sc4c(c3c2=O)CCCC4)cc1 was read as FBW7 activator inactive, MITF primary inactive, TEAD-YAP inh inactive and GPR151 ag inactive.
For CS(=O)(=O)c1cnc(-c2ccncc2)nc1-c1ccc(C(F)(F)F)cc1 the results were FBW7 activator inactive, MITF primary inactive, TEAD-YAP inh inactive and GPR151 ag inactive.
Screening COc1cc2c(cc1NC(=O)Cc1cccc3ccccc13)oc1ccccc12 returned FBW7 activator inactive, MITF primary inactive, TEAD-YAP inh inactive and GPR151 ag inactive.
`OCCN(Cc1ccccc1)Cc1ccc(C(F)(F)F)cc1` gave FBW7 activator inactive, MITF primary 52, TEAD-YAP inh inactive, GPR151 ag inactive, MITF confirm inactive and AlphaScreen intf2 inactive.
For CCS(=O)(=O)c1ccc(NC(=O)c2ccc(F)cc2)c(O)c1 the results were FBW7 activator inactive, MITF primary inactive, TEAD-YAP inh inactive and GPR151 ag inactive.
`C=CCc1ccccc1OCCCNCCCOC` gave FBW7 activator inactive, MITF primary 65, TEAD-YAP inh inactive, GPR151 ag inactive, MITF confirm inactive and AlphaScreen intf2 inactive.
Screening COCc1cc(C)nc2sc(C(=O)c3ccccc3)c(N)c12 returned FBW7 activator inactive, MITF primary inactive, TEAD-YAP inh inactive and GPR151 ag inactive.
COc1cc(/C=C/C(=O)NCc2ccccn2)cc(OC)c1OC was read as FBW7 activator inactive, MITF primary inactive, TEAD-YAP inh inactive and GPR151 ag inactive.
`COc1cc(OC)cc(-c2nnc(NC(=O)c3cccc(OC)c3OC)o2)c1` gave FBW7 activator inactive, MITF primary inactive, TEAD-YAP inh inactive and GPR151 ag inactive.
c1ccc(-c2cc3c(NCCCN4CCOCC4)ncnc3s2)cc1 was read as FBW7 activator inactive, MITF primary 61.0, TEAD-YAP inh inactive, GPR151 ag inactive, MITF confirm inactive and AlphaScreen intf2 inactive.
CS(=O)(=O)N(Cc1ccccc1)c1ccccc1C(=O)NCc1ccc2c(c1)OCO2 was read as FBW7 activator inactive, MITF primary inactive, TEAD-YAP inh inactive and GPR151 ag inactive.
Screening CC1CCCCN1CCN1C(=O)C2C(C(=O)Nc3cccc(Cl)c3)C3C=CC2(O3)C1C(=O)NC1CCCCC1 (stereo not drawn) returned FBW7 activator inactive, MITF primary inactive, TEAD-YAP inh inactive and GPR151 ag inactive.
For CC1CN(CCOc2ccc(Br)cc2Cl)CC(C)O1 (stereo not drawn) the results were FBW7 activator inactive, MITF primary 51, TEAD-YAP inh inactive, GPR151 ag inactive, MITF confirm inactive and AlphaScreen intf2 inactive.
COc1ccc(F)c(CN2CCC(C3(CCc4ccccc4)NC(=O)NC3=O)CC2)c1 (stereo not drawn) was read as FBW7 activator inactive, MITF primary 81, TEAD-YAP inh inactive, GPR151 ag inactive, MITF confirm inactive and AlphaScreen intf2 inactive.
